Source: PubChem BioAssay AID504652 (National Center for Advancing Translational Sciences (NCATS), 2011)
About 11,000 (3.1%) of roughly 360,000 compounds were called active. The list comes from a sample in which actives are over-represented; it also holds similar structures and randomly drawn compounds. Unmarked numbers belong to inactive results. Cut-off read from the data, not from the text of the source: active = activity change below about -30%; inactive = the rest.

Target: D(1A) dopamine receptor (Homo sapiens) (UniProt P21728)
Sequence (P21728 whole entry, looked up): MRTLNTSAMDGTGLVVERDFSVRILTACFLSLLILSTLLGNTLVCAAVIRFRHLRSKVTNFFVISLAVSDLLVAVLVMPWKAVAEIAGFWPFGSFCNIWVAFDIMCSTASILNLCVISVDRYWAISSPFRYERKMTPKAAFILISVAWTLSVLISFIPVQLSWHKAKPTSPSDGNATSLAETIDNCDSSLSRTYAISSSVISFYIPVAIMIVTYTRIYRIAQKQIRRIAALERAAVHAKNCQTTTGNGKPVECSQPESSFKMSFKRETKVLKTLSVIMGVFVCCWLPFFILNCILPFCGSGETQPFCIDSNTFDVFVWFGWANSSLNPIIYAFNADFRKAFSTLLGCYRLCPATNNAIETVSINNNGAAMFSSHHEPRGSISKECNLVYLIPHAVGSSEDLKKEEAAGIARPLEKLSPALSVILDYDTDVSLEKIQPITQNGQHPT
Experiment: Antagonist of Human D 1 Dopamine Receptor: qHTS
Details: HEK293 TREx D1 cells, calcium flux, dopamine EC80; at 10 µM; hits give low values
Method in brief: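 Using tetracycline-induced force-coupled D1 Hek293 cells and a calcium dye, signals were followed for 180 s after compound, then for 180 s after EC80 dopamine, to detect inhibitors.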
% is set by controls: 0 for no effect and ±100 for the full control effect.

Structure (SMILES)	activity change, negative = inhibition
Cc1ccc(NC(=O)CCCn2c(=O)c3cccn3c3ccccc32)cc1Cl	-14.3%
COc1ccccc1-c1cc(C(F)(F)F)nc(S(=O)(=O)CCCC(=O)Nc2cc(C)ccc2O)n1	-0.269%
O=c1cc2nc(-c3ccccc3)nc(SCCOc3ccc(Cl)cc3)n2[nH]1	-2.6%
O=C(COc1ccc(Cl)cc1)NCCS(=O)(=O)N1CCN(c2ccc(F)cc2)CC1	-39.2% (active)
Cc1ccc(CCNC(=O)c2ccc3c(c2)N(Cc2cc(C)ccc2C)C(=O)c2ccccc2S3=O)cc1 (centres undefined)	-1.98%
Cc1ccc(C(=O)N/C(=C/c2cccs2)C(=O)NCC2CCCO2)cc1 (centres undefined)	-5.41%
O=C(Cn1c(=O)n(Cc2ccccc2)c(=O)c2sc3ccccc3c21)Nc1ccccc1F	0.434%
COc1ccc(N(C)S(=O)(=O)c2ccc3c(c2)CC(C)N3C(=O)C2CC2)c(OC)c1 (centres undefined)	-41.8% (active)
CCCS(=O)(=O)N1CCCC(C(=O)NCc2ccco2)C1 (centres undefined)	6.64%
CCOc1cccc(CNC(=O)c2ccc(N3CCCC3)c(NC(=O)Nc3ccccc3CC)c2)c1	4.78%
O=C(NCc1ccco1)c1nn2cccnc2c1Cl	15.7%
Cc1cc2c(cc1S(=O)(=O)CCC(=O)Nc1ccc(OC(F)(F)F)cc1)OCC(=O)N2	-0.986%
COc1ccc(-n2c(=O)c3ccccc3n(Cc3ccccc3Cl)c2=O)cc1	-11.1%
CCC(C(=O)OCC(=O)Nc1c(Cl)cc(Cl)cc1Cl)c1ccccc1 (centres undefined)	-5.4%
O=C(CN1C(=O)COc2ccccc21)NCCN1CCc2ccccc2C1	-39.4% (active)
CC1CCCN(c2nc3c(S(=O)(=O)c4ccc(C(C)C)cc4)nnn3c3ccsc23)C1 (centres undefined)	-10.6%
O=S(=O)(NC1CCN(S(=O)(=O)c2ccc3c(c2)OCCO3)CC1)c1c(F)cccc1F	-30.3% (active)
COc1cc(C(=S)N2CCOCC2)cc(OC)c1OC(=O)c1cc([N+](=O)[O-])cc([N+](=O)[O-])c1	-2.9%
Cc1cc(C)cc(OC(C)C(=O)Nc2nc3c(s2)CCCC3)c1 (centres undefined)	3%
CCS(=O)(=O)n1nc(-c2ccccc2)nc1SCc1ccccc1	-30.7% (active)
O=C(Cn1c(-c2cccs2)cc2ccccc21)NCCc1ccc(Cl)cc1	-2.26%
CCn1c(CNC(=O)C23CC4CC(CC(C4)C2)C3)nnc1SCC(=O)Nc1ccc(OC)cc1	17.4%
O=C(CCN1C(=O)[C@H]2CC=CC[C@H]2C1=O)NCc1nc(-c2ccccc2)no1	-34.2% (active)

Structure (SMILES)	activity change, negative = inhibition
Cc1ccc(NC(=O)CCCNC(=O)c2ccc(Cl)cc2)cc1S(=O)(=O)N1CCOCC1	-36.7% (active)
Cc1ccccc1CNC(=O)c1cccc(NC(=O)c2nsc3ccccc23)c1	3.86%
COC(=O)c1ccc(NC(=S)Nc2cccc(C)n2)cc1	-4.64%
Cc1nc(N)[nH]c(=O)c1Oc1cccc(C(F)(F)F)c1	7.25%
O=C(O)c1cc(S(=O)(=O)N(Cc2ccccc2)c2ccccc2)ccc1Cl	11.6%
CCC(=O)N1CCc2cc(S(=O)(=O)NCCC(=O)Nc3cccc(C)c3C)ccc21	-2.16%
COc1cc(NC(=O)CCn2nc(C)cc2C)cc(OC)c1OC	34.5%
COc1ccc(OC)c(-c2csc(-c3c(N)c(C(=O)c4ccccc4)n4ccccc34)n2)c1	-9.07%
c1ccc(-n2ncc3c2ncn2c(C4CCCCC4)nnc32)cc1	-30.2% (active)
COC(=O)c1sccc1NC(=O)c1ccc(Cl)cc1	1.11%
Cc1ccc(Cc2nc3ccccc3nc2SCC(=O)Nc2cccc(C(F)(F)F)c2)cc1	-11.6%
CC1Cc2ccccc2N1C(=O)CSc1nnc(-c2ccc(S(=O)(=O)N3CCCC3)cc2)n1C (centres undefined)	-5.59%
CCC(=O)N1CCc2cc(S(=O)(=O)NC(C(=O)Nc3ccc(C(C)=O)cc3)C(C)C)ccc21 (centres undefined)	-1.32%
CCOc1ccc(NC(=O)C(CC(C)C)N2Cc3ccccc3C2=O)cc1 (centres undefined)	6.62%
CCCOc1cccc(C(=O)Nc2cccc(NC(=O)c3ccc(C(C)(C)C)cc3)c2)c1	-1.05%
CCCOc1ccc(-c2cccc(NS(=O)(=O)c3ccccc3)c2)nn1	-24.2%
CCNC(=S)N(CCc1c(C)[nH]c2ccc(C)cc12)Cc1ccco1	-10.7%
CCCc1nn2c(=O)cc(COC(=O)c3ccc(NC(=O)C(C)Oc4ccccc4)cc3)nc2s1 (centres undefined)	3.83%
O=c1[nH]c2cc(Br)ccc2n2cccc12	17.9%
O=C(CSC1=Nc2ccccc2C2=NC(c3ccccc3)C(=O)N12)NCC1CCCO1 (centres undefined)	-47% (active)
COc1ccccc1-c1nnc(C2CCN(C(=O)c3ccc(Cl)cc3)CC2)o1	-12.2%
NC(=O)c1ccc(NC(=O)COC(=O)c2ccc([N+](=O)[O-])cc2)cc1	1.67%
O=S(=O)(Nc1ccccc1)c1ccc(NS(=O)(=O)c2cccs2)cc1	-3.97%

Structure (SMILES)	activity change, negative = inhibition
COc1ccc(Nc2cc(C(=O)NCCCN(C)c3ccccc3)c3ccccc3n2)c(OC)c1	-3.52%
O=C(CN1CCN(Cc2ccc(Cl)cc2)C1=O)NCc1ccc(F)cc1	6.15%
COc1cccc(C(=O)Nc2ccc3oc(-c4ccc5ccccc5c4)nc3c2)c1	7.96%
O=C(O)c1ccc2c(c1)N(Cc1ccc(F)cc1)C(=O)c1ccccc1S2=O (centres undefined)	-20.6%
COc1ccc(-c2[nH]c3c(c2-c2c(-n4cccc4)n(C)c(=O)n(C)c2=O)c(=O)n(C)c(=O)n3C)cc1	1.12%
CCn1cc(C(=O)NCCc2ccccc2)c(=O)c2cc(S(=O)(=O)N3CCCCCC3)ccc21	-7.94%
O=CN1CCN(C(=O)c2ccc(Br)o2)CC1	-36.1% (active)
N=C(N)SCc1cccc2ccccc12	-51.9% (active)
CCC(=O)N1c2ccccc2CC1C(=O)N1CCN(c2ccccc2)CC1 (centres undefined)	-1.25%
CCOc1ccc(Br)cc1CSC(=N)N	2.93%
CCOC(=O)N1CCN(S(=O)(=O)c2ccc(Br)cc2)CC1	-1.63%
O=C(c1cccs1)c1cn(CCOc2ccc(Cl)cc2)c2ccccc12	-2.17%
CCOc1ccccc1C1CC(c2ccccc2)Nc2nc(N)nn21 (centres undefined)	-30.1% (active)
COc1cc(OC)c(C(=O)NC2CC(C)(C)NC(C)(C)C2)cc1OC	-1.99%
O=C(NCCCN1CCOCC1)c1ccc([N+](=O)[O-])cc1[N+](=O)[O-]	-7.86%
CC(C)Sc1ncnc2c1cnn2-c1ccccc1	11.9%
CCNS(=O)(=O)c1ccc(NC(=O)Nc2cccc(OC)c2)cc1	-47.6% (active)
COc1cccc(CNC(=O)c2ccc3c(Cl)c4c(nc3c2)CCCC4)c1	-2.7%
CC(C)CC(=O)N=C1SC2CS(=O)(=O)CC2N1CCc1ccccc1 (centres undefined)	4.43%
Cc1cccc(C)c1-n1ncc(C(=O)NCCCN2CCCCC2)c1C1CCN(C(=O)OC(C)(C)C)CC1	40.2%
Cc1cc(C)c(NC(=O)CSc2nc3nccnc3c(=O)n2CCc2c[nH]c3ccccc23)c(C)c1	1.52%
Cc1ccc(C(=O)Cc2nnc(C)s2)cc1	7.19%
CN(C)Cc1ccccc1C1(O)c2ccccc2CSc2ccccc21 (centres undefined)	-0.848%
